This passage reports activation results from PubChem BioAssay AID1304 (The Scripps Research Institute Molecular Screening Center, 2008).

“And” between values parts separate entries of the source, which are not always exact repeats. Equal values may be shown once. Out of some 220,000 compounds screened, about 800 (0.36%) were called active. The entries come from a sample that favours actives as a whole. Values without a mark were called inactive. Cut-off read from the data, not from the text of the source: active = activation above about 33% (passing the limit was not always enough); inactive = the rest.

The target of this experiment is Neuropeptide Y receptor type 1 (Homo sapiens) (UniProt P25929). In words: activation enhancers of human NPY-Y1 – cell-based, primary screen (AID 1304).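 Note: cells stimulated with NPY at EC10 then isoproterenol at EC100; 0% = low agonist plus stimulus and 100% = saturating agonist plus stimulus.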 The settings on record: NPY-Y1 expressing cells, potentiator/agonist activation; at 3.6 µM; active compounds read high.
Neuropeptide Y receptor type 1 (Homo sapiens), sequence (P25929 whole entry, looked up): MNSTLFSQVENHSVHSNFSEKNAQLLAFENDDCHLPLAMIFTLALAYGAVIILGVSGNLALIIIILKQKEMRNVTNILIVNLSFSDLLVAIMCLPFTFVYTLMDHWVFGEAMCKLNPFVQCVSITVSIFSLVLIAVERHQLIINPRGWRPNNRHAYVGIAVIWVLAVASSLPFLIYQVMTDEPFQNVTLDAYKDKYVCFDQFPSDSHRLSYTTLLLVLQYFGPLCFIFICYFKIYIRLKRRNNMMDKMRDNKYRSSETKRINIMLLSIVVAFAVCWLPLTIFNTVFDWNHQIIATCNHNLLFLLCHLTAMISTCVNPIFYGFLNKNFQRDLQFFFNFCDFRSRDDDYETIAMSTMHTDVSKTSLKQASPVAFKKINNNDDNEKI
Take `Cc1ccc(C(=O)Nc2nnc(-c3cccs3)s2)cc1C`: the activation is 19.3%.
For `O=C(Nc1ccc2c(c1)CCC2)c1cccc(S(=O)(=O)N2CCN(c3ccc(F)cc3)CC2)c1` the value was 24.4%.
With `Cc1ccc(NC(=O)CC(=O)Nc2ccc(C)cc2)cc1` the figure was -0.47%; with `C/C(Cc1ccccc1)=N\NC(=O)CNC(=O)c1ccccc1Cl`, -3%.
With `CC(=O)O[C@]1(C(C)=O)CC[C@H]2[C@@H]3C=C(C)C4=CC(=O)CC[C@]4(C)[C@H]3CC[C@@]21C` the figure was -14.5% and 5.59%; with `O=C(c1cccs1)N1CCN(C(=O)N2CCOCC2)CC1`, 112% (active); with `CCOC(=O)c1[nH]ncc1CN1CCCC(C(=O)c2ccc(OC)cc2C)C1` (stereo unspecified), -0.54%.
As to `CCC(=O)N1c2ccccc2NC2=C(C(=O)CCC2)C1c1ccco1` (stereo unspecified), the activation was 19.7%.
For the molecule `CC(=O)NCC(O)c1ccc([N+](=O)[O-])cc1` (stereo unspecified), the activation was -3.81%.
With `CC(C)(C)C(=O)NNC(=O)c1ccc(Oc2cc(Cl)cc(Cl)c2)o1` the figure was -7.64%.
With `CCCCNC(=O)Nc1c(C)cc(SC#N)cc1C` the figure was -6.72%; with `COc1cccc2sc(N(CCCN(C)C)C(=O)C(c3ccccc3)c3ccccc3)nc12`, 103% (active); with `O=S(=O)(c1ccc(F)cc1)N1CC=C(c2ccccc2)CC1`, -6.53%.
Consider `CN(c1ccccc1)S(=O)(=O)c1ccc(Cl)c(C(=O)OCC(=O)NCc2ccco2)c1`, for which the activation is 16.8%.
Consider `O=C(NC(=S)N1CCc2ccccc21)c1ccco1`, for which the activation is 5.18%.
For `COc1cc(N2C(=O)CC3(CCCC3)CC2=O)cc(OC)c1OC` the value was -14.9%.
`COc1ccc(NC(=O)c2nc(-n3nc(C)cc3C)ccc2Cl)cc1Cl`: the activation was 9.04%.
With `Cc1nnsc1C(=O)N/N=C/c1ccccc1Cl` the figure was -6.23%; with `COc1ccc(CCn2ccc(O)c(Cc3ccc(Cl)cc3Cl)c2=O)cc1OC`, -7.77%; with `COCCCNC(=O)c1ccc(CNS(=O)(=O)c2ccc(NC(C)=O)cc2)cc1`, 36.8% (active).
With `Cc1cc(-c2nnc(CCC(=O)NC(c3ccccc3)c3ccccc3)o2)no1`, the activation is -1.1%.
In the case of `Cc1ccccc1NCC(=O)N/N=C\c1ccc([N+](=O)[O-])s1`, the activation is 39.4% (active).
In the case of `Cc1cccc(OCC(O)CN2CCN(CCN3C(=O)c4cccc5cccc(c45)C3=O)CC2)c1C` (stereo unspecified), the activation is 38.1% (active).
For `CCS(=O)(=O)N1CCN(C(=O)c2cccs2)CC1`, the activation was 3.05%.
Take `COc1ccc(C(=O)COC(=O)c2nn(C)c(=O)c3ccccc23)c(OC)c1`: the activation is -10.6%.
For `CCOC(=O)c1c(C)nc2c(c1C)c(=O)oc1ccccc12`, the activation is -22%.
Take `Cc1cc([N+](=O)[O-])c(NC2CCCCC2)c([N+](=O)[O-])c1`: the activation was -19.9%.
For `CCOC(=O)c1ccc(NC(=O)C2CC(=O)Nc3nc4ccccc4n32)cc1` (stereo unspecified) the value was 2.63%; for `Cc1ccc(OCC(=O)c2cc(C)n(Cc3ccco3)c2C)c([N+](=O)[O-])n1`, 1.91%; for `N#Cc1ccc(C(=O)Nc2nc(-c3cccs3)c(C(=O)C(F)(F)F)s2)cc1`, 45.4% (active).
For `CSc1nc(-c2ccco2)nn1C(=O)CCc1ccccc1` the value was -13.4%; for `COc1ccccc1NC(=O)/C=C/C(=O)O`, -17.3%; for `Cc1ccc(NC(=O)CCOc2ccccc2)cc1S(=O)(=O)Nc1ccccc1Cl`, 21.9%.
With `O=C1c2cccc3cccc(c23)N1CN1CCN(c2ccccn2)CC1` the figure was 11.2%.
On to `NC(=O)C1(N2CCCCC2)CCN(C(=S)Nc2ccc(Cl)cc2)CC1`, for which the activation was -0.45%.
For `Cc1cc(C)nc(NC(=O)Nc2ccccc2C(F)(F)F)n1` the value was -11.5%; for `Cc1coc2cc3oc(=O)c(CCC(=O)O)c(C)c3cc12`, -7.91%.
Consider `CCCCN1C(=S)NC[C@@H]1C(C)CC` (stereo partly specified), for which the activation is -11.4%.
For `Cc1ccc(NC(=S)N2CCCC(c3ccccc3)=N2)cc1`, the activation was -12%.
With `O=c1c(-c2ccccc2)coc2cc(O)ccc12` the figure was 2.99%.
For the molecule `CCCCNC(=O)C1CCC(CNS(=O)(=O)c2ccc(NC(C)=O)cc2)CC1` (stereo unspecified), the activation is -15.8%.
For `O=C(Nc1ccccc1C(F)(F)F)c1cc(-c2ccc(O)cc2)on1` the value was 42.6% (active).
For `O=C(Nc1ccc(F)cc1F)N1CCCN(CCOc2ccccc2)CC1` the value was 4.67%; for `COC(=O)c1ccc(COC(=O)c2cnccn2)cc1`, -11.9%; for `Cc1cccc(C)c1OCC(O)CN1CCCCC1` (stereo unspecified), 1.8%.
With `COc1ccc(C(=O)C2CCCN(Cc3ccc4nonc4c3)C2)c(C)c1` (stereo unspecified), the activation is -11.8%.
For `CCOc1ccc2c(=O)c(-c3ccc4c(c3)OCCCO4)c(C)oc2c1` the value was 2.42%; for `C=CCNC(=O)/C=C/c1ccc(C(C)C)cc1`, 9.4%; for `Nc1nc(SCc2ccc([N+](=O)[O-])cc2)c2ncn(C3OC(CO)C(O)C3O)c2n1` (stereo unspecified), -25.4%.
For the molecule `CC1=C/C(=N\OS(=O)(=O)c2ccccc2)C=CC1=O`, the activation is 44.8% (active).
Take `O=S1(=O)C=C(SCCN2CCCC2)c2ccccc21`: the activation was 19%.
Take `Cc1ccn(-c2cccc(-n3ccc(C)n3)n2)n1`: the activation was -27.2%.
For `CCN(CC)CCNC(=O)C1c2ccccc2C(=O)N(C)C1c1cn(C)c2ccccc12` (stereo unspecified) the value was 10.4%; for `O=C(Cc1cccc2ccccc12)NNC(=O)Nc1ccc(Cl)cc1`, 5.16%.
As to `CN(c1ccccc1)S(=O)(=O)c1cccc(NC(=O)Cc2c(F)cccc2Cl)c1`, the activation is -12%.
For the molecule `CCn1c2ccccc2c2cc(NC(=O)Nc3ccc([N+](=O)[O-])cc3C)ccc21`, the activation was 45.6% (active).
On to `CC(C)(C)NC(=O)COc1ccc(CNc2ccc3[nH]c(=O)[nH]c3c2)cc1`, for which the activation is 2.35%.
Turning to `COc1ccccc1C(c1nnnn1CC1CCCO1)N1CCN(c2ccccc2)CC1` (stereo unspecified), the activation was 12.6%.
In the case of `Nc1c(-c2cccc(Cl)c2)cnn1-c1cccc([N+](=O)[O-])c1`, the activation is 43.2%.
For `CC(C)OP(=O)(OC(C)C)C(Nc1ccccc1)c1cccc([N+](=O)[O-])c1` (stereo unspecified) the value was 6.2%; for `O=C(Nc1ccc2c(c1)CCC2)c1cccc(S(=O)(=O)Nc2ccccc2Cl)c1`, 54.9% (active); for `S=C(NCc1ccc2c(c1)OCO2)NCc1ccco1`, -4.25%.
For `O=C(Nc1ccc(Cl)cn1)c1ccc2c(c1)OCCO2` the value was -6.11%; for `CCNS(=O)(=O)c1ccc(NC(=O)Nc2cccc(OC)c2)cc1`, 13.3%; for `CCC(CC)C(=O)N1CCN(c2cccc(C)c2C)CC1`, -14.7%.
For `O=C(N/N=C/c1ccc([N+](=O)[O-])o1)c1cccc(S(=O)(=O)N2CCOCC2)c1` the value was -11.9%.
Turning to `CC(=O)N(CCCN(C)C)c1nc2ccc(C)cc2s1`, the activation is -7.71%.
For `CCc1nnc(NC(=O)CCN(c2ccc(C)cc2)S(=O)(=O)c2ccccc2)s1` the value was 1.52%.
For `COCCn1nnnc1C(c1ccccc1Cl)N1CCN(c2ccccc2OC)CC1` (stereo unspecified) the value was 89.3% (active); for `O=C(Nc1ccccc1)C1CC(=O)n2c(nc3ccccc32)N1` (stereo unspecified), 16.2%; for `O=C(O)C1CCN(c2ccc([N+](=O)[O-])cc2[N+](=O)[O-])CC1`, -10.1%.
As to `COc1ccc(C(=O)NCC(=O)N/N=C/c2ccc([N+](=O)[O-])s2)cc1OC`, the activation is 6.89%.
For `CC1CCN(C2=NC(=O)/C(=C/c3cn[nH]c3-c3ccccc3)S2)CC1`, the activation was 1.73%.
With `O=[N+]([O-])c1ccc(N2CCN(CC(O)COc3ccccc3)CC2)cc1` (stereo unspecified) the figure was 20.4%; with `NC(=O)CC[C@@H]1NC(=O)[C@H](CO)NC(=O)c2cc([N+](=O)[O-])cc(I)c2NCC[C@@H](C(N)=O)NC1=O`, -22.3%; with `OC(COCC1COc2ccccc2O1)CN1CCN(c2ccc(F)cc2)CC1` (stereo unspecified), 74.5% (active).
For `COC(=O)c1cc(S(=O)(=O)N2CCC(C(N)=O)CC2)oc1C` the value was -1.47%; for `CC(C)(C)N(Cc1ccccc1)C(=O)COC(=O)CCc1c[nH]c2ccccc12`, -4.21%.
For `Cc1nccn1CC(=O)N/N=C/c1ccc(O)c(O)c1` the value was 2.53%; for `CC(=O)c1sc(NC(=O)c2ccc(C)cc2)nc1C`, 5.15%; for `NC(=O)C1(N2CCCCC2)CCN(C(=O)c2ccc(C#Cc3ccccc3)o2)CC1`, 62.8% (active).
With `COc1ccc(C(=O)C2CCCN(Cc3cccn3-c3ccccn3)C2)c(C)c1` (stereo unspecified), the activation is 79.6% (active).
With `C#CCOCCOCCOCCNc1nc(N2CCN(C(=O)C(Cc3ccc(O)cc3)n3cc(C(N)CC(C)C)nn3)CC2)nc(N2CCN(C(=O)C(Cc3ccc(O)cc3)n3cc(C(N)C(C)CC)nn3)CC2)n1` (stereo unspecified) the figure was 11.7%; with `CCCc1nc2oc3c(=O)[nH]cnc3c2c2c1COC(C)(C)C2`, 8.17%; with `Cc1ccc(OCC(O)CN2CCN(CC(O)COc3ccc(C)cc3Cl)CC2)c(Cl)c1` (stereo unspecified), 6.61%.
For `Cc1ccc(N(CC(=O)Nc2cccc(N(C)S(C)(=O)=O)c2)S(C)(=O)=O)cc1`, the activation was 25.3%.
As for `Cc1nnc(SC(C(=O)c2ccccc2)c2ccccc2)[nH]c1=O` (stereo unspecified), the activation is -19.4%.
Regarding `C=CCOc1ccc(/C=C2\SC(=S)N(CCC(=O)O)C2=O)cc1`, the activation was 6.81%.
For `CCOC(=O)C1(S(=O)(=O)c2ccccc2)CCN(Cc2ccccc2)CC1` the value was 3.32%.
With `Cc1ccc(NC(=O)Nc2cccc(C(F)(F)F)c2)nc1` the figure was 1.1%; with `COc1ccc(C(=O)OCC(=O)NC(=O)CCSc2ccccc2)cc1`, -33.3%; with `O=C(CCCN1C(=O)c2ccccc2C1=O)Oc1ccc(Cl)cc1`, -9.31%.
In the case of `O=c1[nH]oc(O)c1-c1ncc(C(F)(F)F)cc1Cl`, the activation was 7.56%.
In the case of `CCOc1ccc(NC(=O)CCC(=O)N/N=C/c2ccc([N+](=O)[O-])s2)cc1`, the activation was 19.1%.
With `O=C(COc1ccc([N+](=O)[O-])cc1)Nc1ccc(N2CCCC2)cc1` the figure was -4.81%; with `O=C(Nc1cccc(S(=O)(=O)N2CCCCC2)c1)c1ccc2c(c1)OCO2`, -8.28%.
